Activity calls are given as the source filed them. A call without a number means that no potency is given here. Calls come from the whole dose curve; as a rule, active = well fitted activation curve with a large enough effect in the repeat runs; inconclusive = weak or mixed curves; inactive = flat fitted curve, though single readings scatter.

The assay deals with KiSS-1 receptor (Homo sapiens) (UniProt Q969F8). The assay is described as follows: Human kisspeptin (KISS1R) small molecule agonists, calcium flux assay in KISS1R-HEK293 cells (AID 1920064). To be noted: KISS1R-HEK293, calcium flux fluorescence, agonist; series mostly up to 76.8 µM. Summed up: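 After overnight (18 h) culture at 37 C/5% CO2, human KISS1R-HEK293 cells received calcium dye for 1 h, then test compound; emission at 540 nm (excitation 480 nm) was tracked for 3 min.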
Chain of KiSS-1 receptor (Homo sapiens) (Q969F8 whole entry, looked up): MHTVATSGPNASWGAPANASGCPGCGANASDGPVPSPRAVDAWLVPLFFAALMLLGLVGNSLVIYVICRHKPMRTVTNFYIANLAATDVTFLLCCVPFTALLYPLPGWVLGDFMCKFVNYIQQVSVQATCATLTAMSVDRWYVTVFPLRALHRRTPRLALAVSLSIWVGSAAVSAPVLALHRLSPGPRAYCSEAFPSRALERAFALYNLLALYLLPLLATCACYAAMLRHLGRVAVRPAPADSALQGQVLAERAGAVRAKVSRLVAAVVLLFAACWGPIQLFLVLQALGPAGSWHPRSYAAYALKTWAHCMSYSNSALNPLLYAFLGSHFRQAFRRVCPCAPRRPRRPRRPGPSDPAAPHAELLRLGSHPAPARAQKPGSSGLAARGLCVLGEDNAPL
(In general: Calcium assays in cells follow changes in intracellular calcium, usually with a dye or a luminescent sensor.)
Turning to `CCCCCCCCCCCC[N+](C)(C)C`, the Potency result was “inactive”.

`O=C1CCCCCCCCCCC1`: the Potency result is “inactive”.

On to `CC(=O)[C@H]1CC[C@H]2[C@@H]3CC=C4C[C@@H](O)CC[C@]4(C)[C@H]3CC[C@]12C`, for which the Potency entry was “inactive”.

As to `O=C1O[C@H](CO)[C@@H](O)[C@H](O)[C@H]1O`, the Potency result is “inactive”.

On to `Brc1nc2ccccc2s1`, for which the Potency result was “inactive”.

In the case of `Oc1ccc2ccccc2c1N=Nc1ccccc1`, the Potency entry was “inactive”.

Turning to `Nc1cc([N+](=O)[O-])ccc1C(=O)O`, the Potency entry was “inactive”.

As to `CCCCCCCCCCCCCC[N+](C)(C)Cc1ccccc1`, the Potency result is “inactive”.

With `CCCCCCCCOc1ccc(C(=O)c2ccccc2)c(O)c1`, the Potency result was “inactive”.

As for `Clc1ccc(Cl)c(Cl)c1Cl`, the Potency result is “inactive”.

As to `COc1ccc(C(Cl)=C(c2ccc(OC)cc2)c2ccc(OC)cc2)cc1`, the Potency result was “inactive”.

For `CCCCC1(COC(=O)CCC(=O)O)C(=O)N(c2ccccc2)N(c2ccccc2)C1=O`, the Potency result is “inactive”.

With `CN(C)CCCN`, the Potency entry is “inactive”.

`C=C(C)C(=O)O[C@H]1C[C@@H]2CC[C@@]1(C)C2(C)C`: the Potency entry is “inactive”.

Regarding `C=CCOC(=O)c1ccccc1C(=O)OCC=C`, the Potency result was “inactive”.

As to `CC(=O)c1ccc(S(=O)(=O)NC(=O)NC2CCCCC2)cc1`, the Potency entry was “inactive”.

Regarding `CCC(O)OC(O)CC` (stereo not drawn), the Potency entry was “inactive”.

Turning to `COCCOC(=O)c1ccccc1C(=O)OCCOC`, the Potency result is “inactive”.

Regarding `CC(C)CC(=O)CC(C)CC(C)C` (stereo not drawn), the Potency entry was “inactive”.

As to `O=c1n(CC2CO2)c(=O)n(CC2CO2)c(=O)n1CC1CO1` (stereo not drawn), the Potency result is “inactive”.

On to `O=C(/C=C/C=C/c1ccc2c(c1)OCO2)N1CCCCC1`, for which the Potency result is “inactive”.

With `Cc1cc(Cc2ccc(N)c(C)c2)ccc1N`, the Potency result was “inactive”.

As to `CCC[C@H](N[C@@H](C)C(=O)N1[C@H](C(=O)O)C[C@@H]2CCCC[C@@H]21)C(=O)OCC`, the Potency result was “inactive”.
